# Reference: PubChem BioAssay (NCATS)
# Several values for one entry are separate records, joined by “and”; a condition that tells them apart may be missing. Identical values can stand only once. A number with no mark means an inactive call. Inconclusive results are not listed. Where a call stands in place of a potency, no number is given. Activity calls are given as the source filed them. Unless noted, calls come from the whole dose curve; as a rule, active = well fitted curve in the direction sought with a large enough effect; inconclusive = small, poorly fitted or top-dose-only effect, or another doubt; inactive = no such curve, though single readings can be large; an effect the other way counts as inactive or inconclusive.
# Assays:
# [1] = system: Es-2; experiment: Primary qHTS to identify gynecologic anti-cancer compounds using libraries of approved drugs and bioactive compounds (AID 1345084); settings: Gynecologic cancer cell panel viability, ATPlite luminescence, 48 h; series mostly up to 57.5 µM; note: nearly all actives have a fitted effect of over 55% in size
# In short: (§1)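 Cells, 1,000 per well, plated 16 h, then exposed 48 h at 37 C to compounds. Viability by ATPlite luminescence after 15 min at room temperature.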
# [2] = system: HeLa; experiment: as above; settings: Gynecologic cancer cell panel viability, ATPlite luminescence, 48 h; series mostly up to 57.5 µM
# In short: as §1
# [3] = system: Hek293T; experiment: as above; settings: Gynecologic cancer cell panel viability, ATPlite luminescence, 48 h, control line for the selectivity index; series mostly up to 57.5 µM
# In short: as §1
# [4] = system: JEG-3; experiment: as above; settings: Gynecologic cancer cell panel viability, ATPlite luminescence, 48 h; series mostly up to 57.5 µM
# In short: as §1
# [5] = system: OV90; experiment: as above; settings: Gynecologic cancer cell panel viability, ATPlite luminescence, 48 h; series mostly up to 57.5 µM
# In short: as §1
# [6] = system: PA-1; experiment: as above; settings: Gynecologic cancer cell panel viability, ATPlite luminescence, 48 h; series mostly up to 57.5 µM
# In short: as §1
# [7] = system: SKOV3; experiment: as above; settings: Gynecologic cancer cell panel viability, ATPlite luminescence, 48 h; series mostly up to 57.5 µM
# In short: as §1
# [8] = system: Tov-21-G; experiment: as above; settings: Gynecologic cancer cell panel viability, ATPlite luminescence, 48 h; series mostly up to 57.5 µM
# In short: as §1
# [9] = system: Tov112D; experiment: as above; settings: Gynecologic cancer cell panel viability, ATPlite luminescence, 48 h; series mostly up to 57.5 µM
# In short: as §1
# [10] = Drug repurposing screens with cells derived from glioblastoma tumor samples (AID 1345199); settings: GBM patient neurospheres viability, ATP luminescence, 48 h; note: nearly all actives have a fitted effect of over 40% in size; note: potency is the fitted concentration of half-maximal effect
# In short: (§2)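 Primary testing used CD133+ neurospheres from four GBM patients, seven concentrations, 48 h exposure and ATP-based viability; confirmation added three slower-growing patient lines.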
# [11] = system: astro; experiment: as above; settings: viability, ATP luminescence, 48 h; series mostly up to 45.9 µM
# In short: as §2
# [12] = biological target: Nuclear receptor subfamily 1 group I member 2 (Rattus norvegicus) (UniProt Q9R1A7); experiment: qHTS assay for small molecule activators of the rat pregnane X receptor (rPXR) signaling pathway (AID 651751; call rule not given here); settings: rPXR reporter cells, luciferase (One-Glo), 24 h
# Chain of Nuclear receptor subfamily 1 group I member 2 (Rattus norvegicus) (Q9R1A7 whole entry, looked up): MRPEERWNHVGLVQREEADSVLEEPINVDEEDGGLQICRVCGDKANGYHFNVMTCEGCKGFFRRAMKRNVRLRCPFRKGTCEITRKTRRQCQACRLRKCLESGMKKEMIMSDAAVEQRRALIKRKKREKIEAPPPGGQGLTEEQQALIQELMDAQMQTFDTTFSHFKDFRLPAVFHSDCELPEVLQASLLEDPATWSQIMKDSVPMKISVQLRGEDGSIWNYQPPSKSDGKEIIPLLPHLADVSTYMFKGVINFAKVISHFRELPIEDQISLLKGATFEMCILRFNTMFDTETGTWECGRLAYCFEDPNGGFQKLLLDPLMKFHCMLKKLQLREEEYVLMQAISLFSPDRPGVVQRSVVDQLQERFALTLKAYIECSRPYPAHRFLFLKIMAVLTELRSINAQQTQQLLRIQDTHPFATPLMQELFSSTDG
# [13] = qHTS assay for small molecule activators of the human pregnane X receptor (PXR) signaling pathway (AID 720659; call rule not given here)
# [14] = at 45.9 µM (top of the series), tumour line B
# [15] = at 45.9 µM (top of the series), tumour line D
# [16] = at 46 µM (top of the series), tumour line A
# [17] = at 21.2 µM (top of the series), tumour line B
# [18] = at 21.2 µM (top of the series), tumour line D
# [19] = at 21.3 µM (top of the series), tumour line A
# [20] = at 46.1 µM (top of the series), tumour line C
compound,measurement,setting,value
c1ccc(CN2CCNCC2)cc1,Potency,[1],inactive
same,Potency,[2],inactive
same,outcome,[3],inactive
same,outcome,[4],inactive
same,Potency,[5],inactive
same,Potency,[6],inactive
same,outcome,[7],inactive
same,Potency,[8],inactive
same,Potency,[9],inactive
same,"activity, negative = cell killing","[10]; at 194 µM (top of the series), tumour line B",7.52%
same,"activity, negative = cell killing","[10]; at 194 µM (top of the series), tumour line D",-7.34%
same,Potency,[10]; tumour line A,126 µM (active)
same,Potency,[11],inactive
Cc1ncsc1CCCl,Potency,[1],inactive
same,Potency,[2],inactive
same,outcome,[3],inactive
same,outcome,[4],inactive
same,Potency,[5],inactive
same,Potency,[6],inactive
same,outcome,[7],inactive
same,Potency,[8],inactive
same,Potency,[9],inactive
same,"activity, negative = cell killing",[10]; [14],-10.2%
same,"activity, negative = cell killing",[10]; [15],-8.99%
same,"activity, negative = cell killing",[10]; [16],4.91%
same,Potency,[11],inactive
CC(=O)OCC1=C(C(=O)O)N2C(=O)[C@@H](N)[C@H]2SC1,Potency,[1],inactive
same,Potency,[2],inactive
same,outcome,[3],inactive
same,outcome,[4],inactive
same,Potency,[5],inactive
same,Potency,[6],inactive
same,outcome,[7],inactive
same,Potency,[8],inactive
same,Potency,[9],inactive
same,"activity, negative = cell killing",[10]; [17],-6.05%
same,"activity, negative = cell killing",[10]; [18],-13.7%
same,"activity, negative = cell killing",[10]; [19],-21.2%
same,Potency,[11],inactive
C=CCN1C[C@H](C)N([C@H](c2ccc(C(=O)N(CC)CC)cc2)c2cccc(OC)c2)C[C@H]1C,Potency,[1],inactive
same,Potency,[2],inactive
same,outcome,[3],inactive
same,outcome,[4],inactive
same,Potency,[5],inactive
same,Potency,[6],inactive
same,outcome,[7],inactive
same,Potency,[8],inactive
same,Potency,[9],inactive
same,"activity, negative = cell killing",[10]; [14],-27.6%
same,Potency,[10]; tumour line A,7.08 µM (active)
same,Potency,[11],inactive
CC(=O)NC1CCSC1=O (configuration not stated),Potency,[1],inactive
same,Potency,[2],inactive
same,outcome,[3],inactive
same,outcome,[4],inactive
same,Potency,[5],inactive
same,Potency,[6],inactive
same,outcome,[7],inactive
same,Potency,[8],inactive
same,Potency,[9],inactive
same,"activity, negative = cell killing",[10]; [17],-5.98%
same,"activity, negative = cell killing",[10]; [18],7.84%
same,"activity, negative = cell killing",[10]; [19],-12.3%
same,"activity, negative = cell killing",[10]; [14],-16.4%
same,"activity, negative = cell killing",[10]; [15],-12.7%
same,Potency,[11],inactive
C#C[C@]1(O)CC[C@H]2[C@@H]3CCC4=CC(=O)CC[C@]4(C)[C@H]3CC[C@@]21C,Potency,[1],inactive
same,Potency,[2],inactive
same,outcome,[3],inactive
same,outcome,[4],inactive
same,Potency,[5],inactive
same,Potency,[6],inactive
same,outcome,[7],inactive
same,Potency,[8],inactive
same,Potency,[9],inactive
same,"activity, negative = cell killing",[10]; [14],-23.4% and -19.6%
same,"activity, negative = cell killing",[10]; [15],-13.1% and -15.3%
same,"activity, negative = cell killing",[10]; [16],-19.9%
same,Potency,[11],inactive
CCC(C)(C)c1ccc(O)cc1,Potency,[1],inactive
same,Potency,[2],inactive
same,outcome,[3],inactive
same,outcome,[4],inactive
same,Potency,[5],inactive
same,Potency,[6],inactive
same,outcome,[7],inactive
same,Potency,[8],inactive
same,Potency,[9],inactive
same,"activity, negative = cell killing",[10]; [14],-7.41%
same,"activity, negative = cell killing",[10]; [15],13.4%
same,"activity, negative = cell killing",[10]; [16],-14.1%
same,"activity, negative = cell killing",[10]; [20],-3.53%
same,Potency,[11],inactive
same,max response,[12],1.88% and -0.811%
C[C@@H](N)[C@@H](O)c1ccccc1,Potency,[1],inactive
same,Potency,[2],inactive
same,outcome,[3],inactive
same,outcome,[4],inactive
same,Potency,[5],inactive
same,Potency,[6],inactive
same,outcome,[7],inactive
same,Potency,[8],inactive
same,Potency,[9],inactive
same,"activity, negative = cell killing",[10]; [17],-14.5%
same,"activity, negative = cell killing",[10]; [18],16.2%
same,"activity, negative = cell killing",[10]; [19],-20.6%
same,Potency,[11],inactive
O=C1c2ccccc2C(=O)C1C(=O)C(c1ccccc1)c1ccccc1,Potency,[1],inactive
same,Potency,[2],inactive
same,outcome,[3],inactive
same,outcome,[4],inactive
same,Potency,[5],inactive
same,Potency,[6],inactive
same,outcome,[7],inactive
same,Potency,[8],inactive
same,Potency,[9],inactive
same,"activity, negative = cell killing",[10]; [14],-21.4%
same,"activity, negative = cell killing",[10]; [15],-28.8%
same,"activity, negative = cell killing",[10]; [16],-53.7%
same,"activity, negative = cell killing",[10]; [20],-30.6%
same,outcome,[13],inactive
O=c1[nH]oc2c1CCNC2,Potency,[1],inactive
same,Potency,[2],inactive
same,outcome,[3],inactive
same,outcome,[4],inactive
same,Potency,[5],inactive
same,Potency,[6],inactive
same,outcome,[7],inactive
same,Potency,[8],inactive
same,Potency,[9],inactive
same,"activity, negative = cell killing",[10]; [14],-19.5%
same,"activity, negative = cell killing",[10]; [15],-5.63%
same,"activity, negative = cell killing",[10]; [16],-27.4%
same,Potency,[11],inactive
CC1(C)C(C=C(Cl)Cl)C1C(=O)OC(C#N)c1cccc(Oc2ccccc2)c1 (configuration not stated),Potency,[1],inactive
same,Potency,[2],inactive
same,outcome,[3],inactive
same,outcome,[4],inactive
same,Potency,[5],inactive
same,Potency,[6],inactive
same,outcome,[7],inactive
same,Potency,[8],inactive
same,Potency,[9],inactive
same,"activity, negative = cell killing",[10]; [14],-16.8%
same,"activity, negative = cell killing",[10]; [20],-35.5%
same,Potency,[10]; tumour line A,25.1 µM (active)
same,Potency,[11],inactive
Oc1ccc(Cl)cc1,Potency,[1],inactive
same,Potency,[2],inactive
same,outcome,[3],inactive
same,outcome,[4],inactive
same,Potency,[5],inactive
same,Potency,[6],inactive
same,Potency,[8],inactive
same,Potency,[9],inactive
same,"activity, negative = cell killing",[10]; [14],-7.37%
same,"activity, negative = cell killing",[10]; [15],-24.9%
same,"activity, negative = cell killing",[10]; [16],-26.5%
same,max response,[12],5.25%
same,outcome,[13],inactive
CCN[C@@H](C)Cc1cccc(C(F)(F)F)c1,Potency,[1],inactive
same,Potency,[2],inactive
same,outcome,[3],inactive
same,outcome,[4],inactive
same,Potency,[5],inactive
same,Potency,[6],inactive
same,outcome,[7],inactive
same,Potency,[8],inactive
same,Potency,[9],inactive
same,"activity, negative = cell killing","[10]; at 91.6 µM (top of the series), tumour line B",2.77%
same,"activity, negative = cell killing","[10]; at 91.6 µM (top of the series), tumour line D",-1.09%
same,Potency,[11],inactive
CCN(CC)CCc1c[nH]c2ccccc12,Potency,[1],inactive
same,Potency,[2],inactive
same,outcome,[3],inactive
same,outcome,[4],inactive
same,Potency,[6],inactive
same,outcome,[7],inactive
same,Potency,[8],inactive
same,Potency,[9],inactive
same,"activity, negative = cell killing","[10]; at 108 µM (top of the series), tumour line B",-10.6%
same,"activity, negative = cell killing","[10]; at 108 µM (top of the series), tumour line D",-16.4%
same,Potency,[10]; tumour line A,63.1 µM (active)
same,Potency,[11],inactive
COc1ccc2c(c1OC)C(=O)O[C@H]2[C@@H]1c2cc3c(cc2CCN1C)OCO3,Potency,[1],inactive
same,Potency,[2],inactive
same,outcome,[3],inactive
same,outcome,[4],inactive
same,Potency,[5],inactive
same,Potency,[6],inactive
same,Potency,[8],inactive
same,Potency,[9],inactive
same,"activity, negative = cell killing",[10]; [14],0.565%
same,"activity, negative = cell killing",[10]; [15],-4.13%
same,Potency,[11],inactive
CC(C)(C)c1ccc(O)cc1,Potency,[1],inactive
same,Potency,[2],inactive
same,outcome,[3],inactive
same,outcome,[4],inactive
same,Potency,[5],inactive
same,Potency,[6],inactive
same,Potency,[8],inactive
same,Potency,[9],inactive
same,"activity, negative = cell killing",[10]; [14],-7.29%
same,"activity, negative = cell killing",[10]; [15],7.61%
same,"activity, negative = cell killing",[10]; [16],-21%
same,Potency,[11],inactive
